“And” between values parts separate entries of the source, which are not always exact repeats. Equal entries are not always repeated. Compounds without any hit were thinned out: in the full panel of roughly 79,000, 15% have a hit. Unmarked numbers belong to inactive results. The source made the active and inactive calls. No stated cut-off is given here; in the data, active means growth inhibition above about 70%; inactive means the rest.
Assay: NCI Yeast Anticancer Drug Screen. Data for the mlh1 rad18 strain (AID 175)
Settings: S. cerevisiae mlh1 rad18 strain growth inhibition, stronger effect = higher value
Method: Growth inhibition of yeast strains with defined genetic alterations is measured as a screen for potential anti-cancer activity. Selected strains with alterations in DNA damage repair or cell cycle control were exposed to compounds and growth inhibition was measured relative to vehicle treated controls. The strain used in this assay is mlh1 rad18

[1] = at 5.0 µM (retest, dose inferred, filed as 0.5)
[2] = at 50.0 µM (retest, dose inferred, filed as 5.0)

Row | Compound | growth inhibition [1] [%] | growth inhibition [2] | growth inhibition (at 50.0 µM)
1 | O=C1C=CC2C3C(=O)N(c4ccccc4)C(=O)C3C1N2Cc1ccccc1 (configuration not stated) | 51 | 79% (active) | 
2 | Cc1nc(Sc2nc3ccc([N+](=O)[O-])cc3s2)sc1C | -13 | 90% (active) | 93.6% (active)
3 | Oc1ccc(Cc2ccc(Cl)cc2)c(O)c1 | -33 | 98% (active) | 
4 | COC(=O)c1ccc(Cl)c(NN)c1 | 38 | 42% | 88.7% (active)
5 | N=C1C(=N)c2ccccc2-c2ccccc21 | 19 | 99% (active) | 89.2% (active)
6 | Cc1cc2nc(CC(=O)c3ccncc3)c(=O)[nH]c2cc1C | -18 | 21% | 73.1% (active)
7 | CC1(c2ccc(O)cc2)CCC(C(C)(C)c2ccc(O)cc2)CC1 (configuration not stated) | 44 | 100% (active) | 91.1% (active)
8 | Fc1cccc(F)c1C1SCc2nc3cc4ccccc4cc3n21 (configuration not stated) | 28 | 75% (active) | 42.5%
9 | S=c1[nH]c(=S)c2[nH]c(=S)[nH]c2[nH]1 | -23 | -23% | 
10 | O=C(/C=C/C(Cl)(Cl)Cl)Nc1ccc(Cl)cc1 | 18 | 64% | 85% (active)
11 | O=C(C[P+](c1ccccc1)(c1ccccc1)c1ccccc1)c1ccccc1 | 5 | -46% | 34.6%
12 | CCOC(=O)c1c(C)[nH]c2ccc(O)cc12 | -6 | 50% | 96.9% (active)
13 | CC(C)=CCCC(C)C1=C(O)C(=O)C(C)=CC1=O (configuration not stated) | 25 | 98% (active) | 87% (active)
14 | Nc1cccc2cccc([N+](=O)[O-])c12 | -130 | -68% | 21.4%
15 | COc1ccc(-c2cc(-c3ccco3)c(C#N)c(=O)n2C2OC(COC(C)=O)C(OC(C)=O)C(OC(C)=O)C2OC(C)=O)cc1 (configuration not stated) |  |  | 11.1% and -19.1%
16 | COc1ccc(Cc2c3cc(O)c(=O)cc-3ccn2C)cc1OC |  |  | 28.1% and 17.9%
17 | O=C(O)/C=C/c1ccc(Cl)cc1 |  |  | 26.9% and 13.4%
